The values below come from PubChem BioAssay AID647 (Vanderbilt High Throughput Screening Facility, 2007).

SMILES strings stand for the structures. The whole screen tested about 2,200 compounds, of which about 1,400 (64%) were called active.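 Rule for the calls: active = luminescence in either replicate above plate mean of wells with a partly effective reference agonist dose plus 3 SD; inactive = the rest.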 So high a share suggests a set chosen from earlier hits. A selection follows.

This test can be described thus: isoproterenol-driven CRE-luciferase response modulation in HEK293 cells, confirmation, counter-screen for D1 allosteric modulator project, cell-based, secondary assay 2, luminescence (AID 647).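 Note: isoproterenol raises cAMP through native beta-adrenoceptor Gs so signal bypasses D1; raw luminescence counts from the Envision reader with one value per duplicate well.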 The following applies: isoproterenol EC30 counter-screen, at 10 µM, stronger effect = higher value.
On to `N#Cc1nc(Cc2ccccc2)oc1NCCc1ccccc1`, for which the luminescence is 4280 (active). Consider `COc1ccc(CCNc2ncnc3nc[nH]c23)cc1OC`, for which the luminescence is 3430 (active).

For the molecule `COC(=O)Nc1ncc(CN2C(=O)c3ccccc3C2=O)s1`, the luminescence is 2570 (inactive). Consider `Cn1c(=O)c2cn(-c3cccc4ccccc34)cc2n(C)c1=O`, for which the luminescence is 3300 (active).

With `CCOc1ccc(Cn2c(SCCCCC#N)nc3c2c(=O)n(C)c(=O)n3C)cc1OCC`, the luminescence is 5750 (active).

As for `c1ccc(COc2nsnc2N2CCOCC2)cc1`, the luminescence was 4500 (inactive). Then `Cc1ccc(-c2nn(-c3ccccc3)cc2CN(Cc2ccccc2)C(=O)CCC(=O)O)o1`, with 4080 (active). In the case of `CCn1cc(C(=O)NCC2COc3ccccc3O2)c2cc(OC)c(OC)cc2c1=O` (stereo unspecified), the luminescence is 2910 (inactive). In the case of `CCCCNc1nc2ccccc2nc1NS(=O)(=O)c1cccs1` it was 3780 (active); in that of `COC(=O)C1=C(C)NC2=C(C(=O)c3ccccc32)C1c1ccc(-c2ccc(C(=O)O)cc2)o1` (stereo unspecified), 2560 (inactive); in that of `CC(=O)Nc1cccc(Oc2cc(C#N)c(C#N)cc2N2CCOCC2)c1`, 4140 (active). As to `O=C(NCc1ccco1)c1cnn2c(C(F)(F)F)cc(-c3ccco3)nc12`, the luminescence is 3240 (inactive). `O=C(CSc1nnc2scc(-c3ccc(F)cc3)n12)NCc1ccco1`: the luminescence was 2580 (inactive). Take `COc1ccc(Nc2oc(-c3ccccc3Cl)nc2C#N)cc1`: the luminescence was 3960 (active). Turning to `O=C(c1ccco1)N1CCN=C1SCc1cccc(Cl)c1`, the luminescence was 3200 (active).

Regarding `Nc1ccc(S(=O)(=O)NC(=O)c2ccccc2)cc1`, the luminescence was 2950 (inactive).

Regarding `CCOc1ccc2[nH]c(=O)c(C(c3nnnn3CCOC)N3CCOCC3)cc2c1` (stereo unspecified), the luminescence is 2250 (inactive).

Take `C#CCNc1nc(C(C)C)nc2c1nnn2Cc1ccccc1F`: the luminescence was 3140 (active).

As for `CC1(C)Cc2ccccc2-c2nc(CN3CCOCC3)[nH]c(=O)c21`, the luminescence is 3540 (active). As to `COc1ccc(-c2nnc(SCC(=O)NC3CCCCC3)o2)cc1OC`, the luminescence is 3200 (active). Turning to `CCCc1nc(-c2ccccc2O)n(-c2ccccc2)n1`, the luminescence is 3160 (active).

Take `c1ccc(-c2nnc3n2NC(c2ccc4c(c2)OCO4)S3)cc1` (stereo unspecified): the luminescence was 3680 (active). On to `Oc1ccc(-c2csc(Nc3cccnc3)n2)cc1`, for which the luminescence is 3250 (active). With `O=C(NCc1ccccn1)c1ccc2nc(-c3ccco3)c(-c3ccco3)nc2c1`, the luminescence was 2550 (inactive). Turning to `CCNc1nc(NCC)nc(N(C)n2cnnc2)n1`, the luminescence is 3650 (active). With `COc1ncnc2sc3c(c12)CCCC3`, the luminescence is 2970 (inactive).

As for `Cc1ccc(C2CC(c3cccc(Br)c3)n3nc(N)nc3N2)cc1` (stereo unspecified), the luminescence was 3660 (active).

For `CCOc1cc(C(=O)N2CCc3cc(OC)c(OC)cc3C2)ccc1OC(F)F`, the luminescence was 11500 (active). Regarding `COc1ccc(-c2nnn(Cc3nc(N)nc(N4CCCCC4)n3)n2)cc1`, the luminescence is 3650 (active). With `COc1ccc(CCNC(=O)CCn2c(=O)oc3ccccc32)cc1OC`, the luminescence was 3400 (active). With `CCOc1ccc2c(c1)cc(CN(C(=O)CC)C1CCCCC1)c1nnnn12`, the luminescence was 3880 (active). Take `COc1ccc(-n2c(Cc3cccn3C)nnc2SCC(=O)Nc2cc(C)cc(C)c2)cc1`: the luminescence is 2370 (inactive). Then `C/C(Cl)=C\Cn1c(Nc2cccc(C)c2)nc2c1c(=O)n(C)c(=O)n2C`, with 3460 (active). As to `CC(=O)OC(C)C[N+](C)(C)C` (stereo unspecified), the luminescence is 2500 (inactive).

For `CCOC(=O)/C=c1\s/c(=C\c2ccccc2OC)c(=O)n1CC(=O)N1CCOCC1`, the luminescence is 3580 (active).

As to `COc1ccc(S(=O)(=O)N(C)CC(=O)Nc2ccc3c(c2)OCCO3)cc1OC`, the luminescence is 3480 (active). On to `COc1ccc(CCN(C)C(=O)C2CCCN(Cc3ccc(OC)c(OC)c3)C2)cc1OC` (stereo unspecified), for which the luminescence is 2610 (inactive). With `Cc1ccc(C2CC(c3cccc(C)c3)n3nc(N)nc3N2)cc1` (stereo unspecified), the luminescence was 2800 (inactive). In the case of `CCOc1ccccc1C1CC(c2ccccc2)Nc2nc(N)nn21` (stereo unspecified), the luminescence was 3190 (inactive).

For the molecule `Cc1nn(-c2ccccc2)c2c1C(=O)NC(=O)C(C)(C)C2`, the luminescence is 3700 (active).

Take `COC(=O)C(C)C1Sc2ccccc2NC1=O` (stereo unspecified): the luminescence was 3160 (inactive).
